This passage reports Percent Effect results from ChEMBL document CHEMBL3988442, “University of Dundee, Small-Polar-MMV Screening Library” (2021).

For some of these results: Results with a measured potency or affinity are listed apart.

Holding throughout (design): scale not given: direction of the effect not stated beside the values
Assay [1] deals with Protein translocase subunit SecA (Escherichia coli (strain K12)) (UniProt P10408). Put plainly: Assay to Identify E. coli SecA ATPase Inhibitors. It is filed as functional. The conditions noted are these: 30 µM.
Sequence of Protein translocase subunit SecA (Escherichia coli (strain K12)) (P10408 whole entry): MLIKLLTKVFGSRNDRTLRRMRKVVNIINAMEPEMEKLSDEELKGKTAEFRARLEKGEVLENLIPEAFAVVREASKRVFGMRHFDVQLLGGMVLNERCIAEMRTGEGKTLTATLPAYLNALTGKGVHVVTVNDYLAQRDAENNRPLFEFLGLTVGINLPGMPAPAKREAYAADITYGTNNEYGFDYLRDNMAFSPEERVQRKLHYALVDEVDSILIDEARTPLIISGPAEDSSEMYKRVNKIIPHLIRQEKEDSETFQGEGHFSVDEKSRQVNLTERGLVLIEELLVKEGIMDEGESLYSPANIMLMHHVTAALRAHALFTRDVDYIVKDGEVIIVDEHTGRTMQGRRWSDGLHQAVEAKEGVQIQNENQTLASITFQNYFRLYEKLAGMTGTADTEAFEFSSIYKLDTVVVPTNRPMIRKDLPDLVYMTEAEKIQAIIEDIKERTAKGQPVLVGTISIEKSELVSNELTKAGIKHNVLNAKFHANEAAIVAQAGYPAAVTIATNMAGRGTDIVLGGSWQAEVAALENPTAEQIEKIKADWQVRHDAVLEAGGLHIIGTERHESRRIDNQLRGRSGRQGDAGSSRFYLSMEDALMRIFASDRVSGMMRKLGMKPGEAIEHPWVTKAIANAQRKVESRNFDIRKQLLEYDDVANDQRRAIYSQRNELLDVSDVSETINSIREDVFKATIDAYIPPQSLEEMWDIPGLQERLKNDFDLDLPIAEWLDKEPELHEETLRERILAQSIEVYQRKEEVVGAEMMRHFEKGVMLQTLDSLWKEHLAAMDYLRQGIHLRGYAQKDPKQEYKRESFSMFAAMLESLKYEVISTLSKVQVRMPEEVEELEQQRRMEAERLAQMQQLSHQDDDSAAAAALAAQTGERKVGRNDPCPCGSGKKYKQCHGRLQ
Assay [2] concerns the target T1, Ubiquitin-activating enzyme e1, putative (Leishmania donovani (strain BPK282A1)) (UniProt E9BSI1).
T1 sequence (whole entry): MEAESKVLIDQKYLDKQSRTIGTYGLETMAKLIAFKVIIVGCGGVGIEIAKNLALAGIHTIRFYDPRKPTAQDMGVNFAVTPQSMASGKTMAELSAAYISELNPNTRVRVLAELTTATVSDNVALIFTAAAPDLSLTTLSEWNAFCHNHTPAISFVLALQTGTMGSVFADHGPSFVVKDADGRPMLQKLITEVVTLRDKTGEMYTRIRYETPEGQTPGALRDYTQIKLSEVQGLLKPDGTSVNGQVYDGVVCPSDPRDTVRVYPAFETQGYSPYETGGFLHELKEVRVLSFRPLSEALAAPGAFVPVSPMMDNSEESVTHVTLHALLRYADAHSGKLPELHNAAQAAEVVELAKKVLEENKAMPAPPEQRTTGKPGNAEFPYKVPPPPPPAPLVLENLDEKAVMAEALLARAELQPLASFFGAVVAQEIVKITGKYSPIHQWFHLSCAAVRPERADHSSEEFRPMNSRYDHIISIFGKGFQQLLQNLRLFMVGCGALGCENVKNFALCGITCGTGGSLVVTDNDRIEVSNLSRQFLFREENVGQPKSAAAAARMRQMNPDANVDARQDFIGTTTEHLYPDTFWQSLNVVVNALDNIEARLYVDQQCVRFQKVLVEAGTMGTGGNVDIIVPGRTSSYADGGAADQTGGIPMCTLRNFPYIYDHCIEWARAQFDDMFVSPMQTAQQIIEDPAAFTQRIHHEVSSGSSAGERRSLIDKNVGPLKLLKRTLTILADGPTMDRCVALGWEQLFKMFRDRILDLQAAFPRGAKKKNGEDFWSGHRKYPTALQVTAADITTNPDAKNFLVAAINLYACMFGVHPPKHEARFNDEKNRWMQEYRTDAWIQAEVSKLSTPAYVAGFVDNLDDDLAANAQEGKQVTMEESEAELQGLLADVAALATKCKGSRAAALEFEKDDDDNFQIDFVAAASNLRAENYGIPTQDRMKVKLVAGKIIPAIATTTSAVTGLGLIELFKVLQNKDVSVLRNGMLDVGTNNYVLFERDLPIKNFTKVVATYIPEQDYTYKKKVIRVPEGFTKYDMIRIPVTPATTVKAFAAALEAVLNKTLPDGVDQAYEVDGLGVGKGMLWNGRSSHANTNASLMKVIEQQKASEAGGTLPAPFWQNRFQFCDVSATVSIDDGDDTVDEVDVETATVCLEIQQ
Put plainly: Leishmania donovani Ubiquitin Activating Enzyme (LdE1). The class given is functional. The conditions noted are these: 30 µM.

Assay [3] deals with AMP-activated protein kinase, AMPK (Homo sapiens) (UniProt P54646+O43741+P54619+Q9UGJ0+Q9Y478+Q13131+Q9UGI9). Put plainly: AMP-dependent Kinase enzyme assay. An in vitro enzyme assay that detects ADP turnover that is directly proportional to AMPK activity. This uses naive AMPK that is activated during the assay with MK-8722. It is filed as functional. The conditions noted are these: 30 µM.

For assay [4], the target named is Sialic acid-binding Ig-like lectin 9 (Homo sapiens) (UniProt Q9Y336). Put plainly: Hs-Siglec9 ALPHAscreen SOP 20170721. The note with it: 10 µM. Background: In Alpha technology, singlet oxygen from a donor bead excites a nearby acceptor bead.
Sequence of Sialic acid-binding Ig-like lectin 9 (Homo sapiens) (Q9Y336 whole entry): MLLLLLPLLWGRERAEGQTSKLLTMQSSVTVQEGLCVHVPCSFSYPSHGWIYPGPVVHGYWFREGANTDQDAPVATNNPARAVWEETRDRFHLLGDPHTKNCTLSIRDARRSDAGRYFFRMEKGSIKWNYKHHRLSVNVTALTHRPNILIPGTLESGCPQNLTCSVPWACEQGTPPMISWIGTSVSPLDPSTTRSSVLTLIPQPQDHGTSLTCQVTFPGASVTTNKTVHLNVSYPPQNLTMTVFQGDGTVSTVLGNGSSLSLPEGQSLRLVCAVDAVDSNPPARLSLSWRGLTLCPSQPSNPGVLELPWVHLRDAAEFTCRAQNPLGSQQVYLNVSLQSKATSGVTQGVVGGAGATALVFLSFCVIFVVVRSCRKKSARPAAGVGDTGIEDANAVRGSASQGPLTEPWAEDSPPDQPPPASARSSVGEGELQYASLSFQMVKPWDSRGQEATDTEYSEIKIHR
For assay [5], the system named is Trypanosoma cruzi. Put plainly: Trypanosoma cruzi phosphomannomutase and mannose-1-phosphate guanylyltransferase assay. It is filed as functional. The conditions noted are these: 10 µM.
Assay [6] deals with T2, Arginase-2, mitochondrial (Homo sapiens) (UniProt P78540).
T2 sequence (whole entry): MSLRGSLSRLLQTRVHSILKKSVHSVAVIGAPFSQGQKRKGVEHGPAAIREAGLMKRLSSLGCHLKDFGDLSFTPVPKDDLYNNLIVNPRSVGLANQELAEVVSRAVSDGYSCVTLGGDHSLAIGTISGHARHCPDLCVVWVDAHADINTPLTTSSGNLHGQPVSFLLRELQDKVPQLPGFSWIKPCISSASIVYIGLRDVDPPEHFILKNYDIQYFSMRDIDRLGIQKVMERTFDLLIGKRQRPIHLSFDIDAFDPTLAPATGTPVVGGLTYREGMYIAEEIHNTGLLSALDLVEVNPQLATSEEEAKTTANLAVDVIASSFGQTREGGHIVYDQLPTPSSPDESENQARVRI
Description: in vitro enzyme assay to detect the production of urea directly proportional to the activity of Arginase II. Further: in the data most compounds retested in dose-response had high values. The class given is functional. The note with it: 33.3 µM.

Assay [7] addresses T3, Proteasome subunit beta (Trypanosoma cruzi) (UniProt O96673).
T3 sequence (whole entry): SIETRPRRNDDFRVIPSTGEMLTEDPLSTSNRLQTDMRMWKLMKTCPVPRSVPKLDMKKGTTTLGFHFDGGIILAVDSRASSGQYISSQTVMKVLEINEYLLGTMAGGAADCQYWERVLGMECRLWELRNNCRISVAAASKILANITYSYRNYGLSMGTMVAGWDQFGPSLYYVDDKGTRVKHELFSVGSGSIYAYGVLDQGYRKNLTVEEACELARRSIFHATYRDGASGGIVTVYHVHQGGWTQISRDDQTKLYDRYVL
Put plainly: Trypanosoma cruzi proteasome chymotrypsin-like activity (TcProtChymo) assay. Further: in the data most compounds retested in dose-response had high values. The class given is functional. The conditions noted are these: 9.37 µM.

The species named for assay [8] is Homo sapiens. Description: To identify inhibition of the IFN signalling (Jak-Stat) pathway via expression of an eGFP reporter gene under the control of an IFN-stimulated response element (ISRE) containing MxA promoter. The class given is functional. The note with it: 30 µM.
Assay [9] has as its target T4, Tyrosyl-tRNA synthetase, putative (Trypanosoma cruzi (strain CL Brener)) (UniProt Q4DSP6).
T4 sequence (whole entry): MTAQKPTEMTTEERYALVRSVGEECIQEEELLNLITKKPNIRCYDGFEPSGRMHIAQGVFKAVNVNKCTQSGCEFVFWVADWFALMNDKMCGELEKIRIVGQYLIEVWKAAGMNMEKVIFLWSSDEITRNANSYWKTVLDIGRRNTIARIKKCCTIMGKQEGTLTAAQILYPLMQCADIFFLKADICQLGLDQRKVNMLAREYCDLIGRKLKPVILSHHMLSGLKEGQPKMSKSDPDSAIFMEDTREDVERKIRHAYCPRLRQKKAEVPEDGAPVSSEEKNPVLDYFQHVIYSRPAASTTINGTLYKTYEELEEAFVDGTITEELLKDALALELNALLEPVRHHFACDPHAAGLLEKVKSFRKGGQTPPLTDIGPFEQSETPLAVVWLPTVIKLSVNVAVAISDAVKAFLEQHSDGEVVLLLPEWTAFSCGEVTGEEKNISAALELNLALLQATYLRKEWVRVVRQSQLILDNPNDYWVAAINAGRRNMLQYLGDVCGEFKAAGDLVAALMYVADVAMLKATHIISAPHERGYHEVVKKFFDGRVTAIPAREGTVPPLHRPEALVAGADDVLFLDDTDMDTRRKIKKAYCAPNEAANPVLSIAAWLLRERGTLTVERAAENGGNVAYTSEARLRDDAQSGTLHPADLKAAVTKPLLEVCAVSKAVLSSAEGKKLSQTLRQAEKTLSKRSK
Description: Trypanosoma cruzi tyrosyl tRNA synthetase (TcYRS) _High Tyrosine SOP. Further: in the data most compounds retested in dose-response had high values. It is filed as functional. The conditions noted are these: 30 µM.

Assay [10] concerns the target T4, Tyrosyl-tRNA synthetase, putative (Trypanosoma cruzi (strain CL Brener)). Put plainly: Trypanosoma cruzi tyrosyl tRNA synthetase (TcYRS) SOP. It is filed as functional. The note with it: 30 µM.
Assay [11] has as its target Chromo domain-containing protein 1 (Saccharomyces cerevisiae (strain ATCC 204508 / S288c) (Baker's yeast)) (UniProt P32657). Description: ScCHD-1 Enzyme Inhibition Assay. Further: in the data most compounds retested in dose-response had high values. It is filed as functional. The note with it: 30 µM.

Sequence of Chromo domain-containing protein 1 (Saccharomyces cerevisiae (strain ATCC 204508 / S288c) (Baker's yeast)) (P32657 whole entry, the tested form may be a part): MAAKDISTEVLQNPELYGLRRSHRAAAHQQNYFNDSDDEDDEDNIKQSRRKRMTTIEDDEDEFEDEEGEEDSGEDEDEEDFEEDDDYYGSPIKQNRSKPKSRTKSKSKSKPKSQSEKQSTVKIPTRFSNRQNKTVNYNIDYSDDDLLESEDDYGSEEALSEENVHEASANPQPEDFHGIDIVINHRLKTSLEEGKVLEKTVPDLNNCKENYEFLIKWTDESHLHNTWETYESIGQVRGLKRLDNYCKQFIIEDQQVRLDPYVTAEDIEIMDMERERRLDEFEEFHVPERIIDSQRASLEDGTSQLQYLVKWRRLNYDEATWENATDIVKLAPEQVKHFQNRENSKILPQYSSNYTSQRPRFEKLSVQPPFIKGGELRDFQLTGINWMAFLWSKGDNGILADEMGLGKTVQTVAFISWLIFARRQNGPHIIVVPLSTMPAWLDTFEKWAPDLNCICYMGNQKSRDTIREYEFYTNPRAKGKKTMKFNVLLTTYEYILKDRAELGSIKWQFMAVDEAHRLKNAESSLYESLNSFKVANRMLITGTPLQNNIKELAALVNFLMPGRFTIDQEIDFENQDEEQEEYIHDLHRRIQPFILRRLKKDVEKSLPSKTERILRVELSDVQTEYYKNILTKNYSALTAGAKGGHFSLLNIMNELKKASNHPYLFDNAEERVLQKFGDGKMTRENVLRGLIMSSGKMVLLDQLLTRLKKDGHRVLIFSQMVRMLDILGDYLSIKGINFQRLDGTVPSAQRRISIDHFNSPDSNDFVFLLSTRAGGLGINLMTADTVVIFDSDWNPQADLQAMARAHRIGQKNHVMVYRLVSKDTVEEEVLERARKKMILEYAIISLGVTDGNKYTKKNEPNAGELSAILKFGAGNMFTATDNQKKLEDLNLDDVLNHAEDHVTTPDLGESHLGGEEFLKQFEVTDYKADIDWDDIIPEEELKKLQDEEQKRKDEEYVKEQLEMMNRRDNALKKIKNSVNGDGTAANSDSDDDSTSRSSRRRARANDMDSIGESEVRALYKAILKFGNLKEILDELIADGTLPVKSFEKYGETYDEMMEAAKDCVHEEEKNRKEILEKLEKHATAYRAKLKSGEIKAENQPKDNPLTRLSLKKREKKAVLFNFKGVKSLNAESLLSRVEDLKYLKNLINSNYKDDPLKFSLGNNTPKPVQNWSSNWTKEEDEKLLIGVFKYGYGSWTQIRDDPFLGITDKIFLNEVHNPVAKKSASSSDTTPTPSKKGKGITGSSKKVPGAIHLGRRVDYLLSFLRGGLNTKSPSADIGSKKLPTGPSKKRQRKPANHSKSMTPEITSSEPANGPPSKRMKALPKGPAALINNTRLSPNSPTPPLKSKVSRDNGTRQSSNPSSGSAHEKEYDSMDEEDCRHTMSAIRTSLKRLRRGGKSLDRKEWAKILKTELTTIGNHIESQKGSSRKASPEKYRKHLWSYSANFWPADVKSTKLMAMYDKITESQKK

For the molecule `CC1c2ncc(Cn3cncn3)n2CCN1C(=O)C1CCOCC1` (stereo unspecified), the Percent Effect in [1] is -4.07%; in assay [2], 10.7%; in assay [3] it was -5.52%; in assay [4] it was 0.0625%; in assay [5] it was 4.83%; in assay [6] it was -56.5%. Also, the Percent Effect in assay [7] was 5.13%; in assay [8], -14.3%; in assay [9], 3.12%; in assay [10], 7.5%; in assay [11], -6.18%.

For the molecule `Cc1nc(-c2ccco2)ccc1C(=O)N1CCCC1Cn1cccn1` (stereo unspecified), the Percent Effect was -2.79% in assay [1]; 1.27% in assay [2]; 3.11% in assay [3]; 2.49% in assay [4]; -0.513% in assay [5]; 3.66% in assay [6]. Further, the Percent Effect in [7] is 13.4%; in assay [8], 7.74%; in [9] it was 4.17%; in assay [10], 0%; in [11], -8.65%.

`COc1ncccc1CN1Cc2nnn(C)c2C(COCC2CC2)C1` (stereo unspecified): the Percent Effect in assay [1] was -1.6%; in assay [2] it was 7.79%; in assay [3] it was 4.07%; in assay [4], -3.49%; in [5], -5.62%; in [6], 3.23%. For the same molecule, the Percent Effect in assay [7] was 1.92%; in assay [8], 2.8%; in assay [9], 4.23%; in assay [10] it was 14.1%; in assay [11], -4.09%.

As for `CCCOc1ccc(CNC(=O)N2CCC(C(N)=O)C2)cc1` (stereo unspecified), the Percent Effect in [1] was -0.765%; in [2], 22.8%; in assay [3], -8.41%; in [4] it was -9.27%; in [5], -2.36%; in [6], 2.28%. Further, the Percent Effect in assay [7] was 5.82%; in assay [8] it was -21.1%; in assay [9], 4.43%; in assay [10], 13.9%; in [11] it was -2.35%.

In the case of `Cc1nccn1-c1cc(CNC(=O)C(C)(C)C)ccn1`, the Percent Effect in assay [1] is -0.152%; in [2], 11%; in assay [3] it was 4.7%; in [4], 6.88%; in assay [5], 0.588%; in assay [6] it was 34.1%. Also, the Percent Effect in assay [7] is 18.1%; in assay [8] it was -3.27%; in [9], 2.15%; in assay [10] it was 17.5%; in [11], -6.75%.

`CNC(=O)c1cccc(CNC(=O)C2CC(=O)N(CCN(C)C)C2)c1` (stereo unspecified): the Percent Effect in [1] was -5.39%; in assay [2], 5.33%; in assay [3], 4.48%; in [4] it was 0.817%; in assay [5], -2.63%; in [6] it was -1.04%. The Percent Effect in [7] is 12.2%; in assay [8], 14.1%; in assay [9] it was 3.83%; in assay [10], 6.17%; in assay [11], -3.88%.

Turning to `O=C(Cc1ccc2c(c1)CCO2)N1CCN(c2cnccn2)CC1`, the Percent Effect was -4.64% in assay [1]; -7.89% in assay [2]; 2.2% in assay [3]; -0.444% in assay [4]; 9.59% in assay [5]; -1.53% in [6]. Also, the Percent Effect in [7] was 0.167%; in assay [8], 5.16%; in [9] it was 3.43%; in assay [10], 7.32%; in assay [11] it was -12.2%.

In the case of `COCCNC(=O)[C@H]1C[C@@H]2CCN(c3nncs3)C[C@H]2O1`, the Percent Effect in [1] is -0.719%; in assay [2] it was -8.11%; in assay [3], 6.18%; in [4] it was -4.67%; in [5], -1.37%; in [6], 1.67%. The Percent Effect in assay [7] is -0.254%; in [8] it was 7%; in [9], 5.94%; in [10] it was 6.1%; in assay [11], 1.42%.

`Cc1cnn(CC2CCCN2Cc2ncc(-c3ccccc3)o2)c1` (stereo unspecified): the Percent Effect in assay [1] is -1.68%; in assay [2] it was -5.41%; in assay [3] it was -10.1%; in assay [4], -3.94%; in assay [5], -9.53%; in [6], 4.01%. Further, the Percent Effect was 8.11% in assay [7]; 10.7% in assay [8]; 10.3% in [9]; 18.5% in assay [10]; -6.8% in assay [11].

As to `CC[C@@H]1N(CC2CC2)CCC[C@]12CCC(=O)N2CCOC`, the Percent Effect in assay [1] was -3.03%; in assay [2], 8%; in assay [3], 5.19%; in [4] it was 4.35%; in assay [5], 0.772%; in [6], -53.9%. The Percent Effect was 5.47% in assay [7]; -8.94% in assay [8]; 5.21% in [9]; 0% in assay [10]; -4.58% in assay [11].

Consider `O=C(NCCn1ccnc1)c1ccn(-c2cccc(F)c2)n1`, for which the Percent Effect in assay [1] is -6.24%; in [2], 15.8%; in assay [3] it was -0.288%; in [4], -5.43%; in assay [5] it was -11.1%; in [6], -0.719%. The Percent Effect in [7] was 2.28%; in assay [8], -0.954%; in assay [9], 0.493%; in assay [10] it was 3.7%; in assay [11] it was -2.98%.
